# Sampled rows, rich in hits. Any-hit rate of the full collection: about 31%.
# CYP2C19 act: activators of human cytochrome P450 2C19; P33261; recombinant CYP2C19, luciferin-H EGE luminescence; active compounds read high; 0 = fully inhibited enzyme, 1 = untreated enzyme; activation factor at 5 µM; 96,000 tested, under 10 active; AID 1025;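 active = activation factor of at least 2 at 5 µM in the primary screen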;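 also: 0 = wells with 2.5 mM tranylcypromine and 1 = vehicle-only wells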
# Target sequence (P33261 whole entry, looked up): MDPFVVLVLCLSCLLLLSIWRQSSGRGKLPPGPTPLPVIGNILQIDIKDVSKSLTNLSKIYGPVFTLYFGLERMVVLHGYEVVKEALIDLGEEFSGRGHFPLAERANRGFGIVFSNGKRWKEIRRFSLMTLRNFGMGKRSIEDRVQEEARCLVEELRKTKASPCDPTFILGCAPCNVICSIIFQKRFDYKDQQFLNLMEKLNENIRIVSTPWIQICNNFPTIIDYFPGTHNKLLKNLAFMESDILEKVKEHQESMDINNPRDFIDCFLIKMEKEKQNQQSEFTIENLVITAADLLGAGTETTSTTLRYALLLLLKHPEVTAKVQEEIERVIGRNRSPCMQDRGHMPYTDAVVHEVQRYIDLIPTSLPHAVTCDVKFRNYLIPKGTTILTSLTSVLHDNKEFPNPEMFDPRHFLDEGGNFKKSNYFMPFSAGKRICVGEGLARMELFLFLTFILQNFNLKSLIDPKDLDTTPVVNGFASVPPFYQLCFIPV
# CYP2C9 act: activators of human CYP2C9. 96,000 tested, 1.4% active. recombinant CYP2C9, luciferin-H conversion, luminescence; active compounds read high; factor 1 = untreated enzyme, 0 = blocked. activation factor at 5 µM;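 active = activation factor of 2 or more for CYP2C9 at a 5 µM dose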;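 also: 0 = sulfaphenazole-blocked wells and 1 = vehicle-only wells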
# CYP2C19 inh: inhibitors of human CYP2C19. 96,000 tested, 21% active. CYP2C19 Supersomes, luciferin-H EGE luminescence, 30 min. inhibition, % at 5 µM. AID 778. P33261;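 active = CYP2C19 inhibition above a set limit at 5 µM in the primary screen, cut at about 50% in these data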;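 also: plate controls were negative control wells for no effect and 2.5 mM tranylcypromine positive control for full effect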
# CYP2C9 inhib: human CYP2C9 inhibition; CYP2C9 Supersomes, luciferin-H conversion, luminescence; inhibition, % at 5 µM; 96,000 tested, 20% active; AID 777;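 active = blocking of liver enzyme CYP2C9 beyond about 50% at 5 µM, limit read from the data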
# PLAP act: activators of human placental alkaline phosphatase. P05187. purified PLAP enzyme, luminescent substrate read-out; active compounds read high. activation fold at 20 µM. 96,000 tested, 1.2% active. AID 696; in the data active = activation fold above about 2
# Numbers without * were called inactive.
SMILES,CYP2C19 act,CYP2C9 act,CYP2C19 inh,CYP2C9 inhib,PLAP act
Cc1c(NS(=O)(=O)c2ccc3c(c2)CCN3C(=O)C2CC2)c(=O)n(-c2ccccc2)n1C,0.9,1.1,11.5,-6.0,1.1
CCOC(=O)Cc1csc(NC(=O)CSc2nnc(C(C)C)n2C)n1,1.2,1.1,-18.0,-12.5,1
C=CCNS(=O)(=O)c1ccc(OCC(=O)OCC)cc1,1,0.7,1.6,26.9,1
S=C(NCc1ccccn1)Nc1cccc(Cl)c1,0.4,1.1,57.3*,-12.3,0.9
COCCNC(=O)c1c[nH]n2c(=O)cc(C3CCN(C(=O)OC(C)(C)C)CC3)nc12,0.9,0.4,8.7,62.2*,1.6
CCOC(=O)C1=C(CSc2nc3ccccc3s2)NC(=O)NC1c1cccc([N+](=O)[O-])c1 (configuration not stated),0.7,0.8,34.3,21.7,0.9
CCOc1ccc(C2N(c3ccc(Cl)cc3)C(=O)C3CCCN32)cc1OC (configuration not stated),0.3,0.5,65.1*,48.5,1.7
C=CCNC(=S)N1CCN(c2ncc3c(=O)c(C(=O)O)cn(CC)c3n2)CC1,1.1,1.1,-11.4,-5.1,1
Cc1nn(CC(=O)NCc2ccccc2)c(=O)c2ccccc12,0.7,2.7*,26.9,-168.9,0.9
CC(C)CCNC(=O)CN(C)S(=O)(=O)c1cccc2nsnc12,0.7,0.5,25.4,50.2*,0.9
N#CC1(c2ccccc2)CCCN1C(=O)c1ccco1 (configuration not stated),0.9,0.9,9.6,7.7,0.9
O=C1NC(=O)/C(=C/c2ccccc2Oc2ccc(Cl)cc2)S1,0.8,0.3,16.3,71.6*,1.3
Cc1ccc(S(=O)(=O)N(C(=O)c2ccncc2)c2ccc(OC(=O)c3ccncc3)c3ccccc23)c(C)c1,0,0,97.3*,99.1*,1.3
Cc1sc2c(=O)n3c(nc2c1C(=O)NC1CCCCC1)CCCCC3,0.2,0,83.9*,95.7*,0.9
Cc1cc(C)cc(NC(=O)N2CCCC2C(=O)Nc2ccc(-n3cnnn3)cc2)c1 (configuration not stated),0.2,1,83.0*,4.4,0.9
Cc1ccccc1OCCCn1c(=O)sc2ccccc21,0.7,0.5,32.7,54.9*,1
O=C(NCCCN1CCCC1=O)c1ccc2c(c1)OCO2,1,0.9,-4.2,5.7,1.1
Cc1ccc(S(=O)(=O)NC(C)(C)CSc2nncn2N)cc1,0.4,1.1,58.8*,-10.5,1
CCC(=O)N(Cc1cc(=O)[nH]c2ccccc12)C1CCCCC1,1.1,1,-5.7,3.2,1.2
O=C(CCC(=O)OCCCC(F)(F)C(F)(F)F)Nc1ccc(Cl)cc1Cl,0.3,0.6,70.0*,39.5,1.1
O=[N+]([O-])c1cc(Cl)cc(C2=NCCN2)c1,0.9,1,9.8,3.9,0.9
CN(CC(=O)NCCN1CCN(c2ccccc2)CC1)S(=O)(=O)c1ccc2c(c1)CCC(=O)N2,1,0.9,3.1,9.8,1.4
COC(=O)CSc1nc(N)nc(C)c1Br,1,1.1,-4.2,-7.4,1
CCCOc1ccc(OCCOCCN2CCc3ccccc3C2)cc1,0.5,0.8,52.5*,24.9,1.8
CCC(C)C1C(C#N)=C(N)Oc2n[nH]c(-c3ccccc3)c21 (configuration not stated),0.5,0.8,52.8*,15.8,0.9
SMILES,CYP2C19 act,CYP2C9 act,CYP2C19 inh,CYP2C9 inhib,PLAP act
O=C(O)c1ccccc1SCC(=O)N1CCCCC1,1.1,0.9,-5.2,10.1,1
O=S(=O)(c1cccs1)N1CCN(CC(O)COc2cc(Cl)ccc2Cl)CC1 (configuration not stated),0.5,0.7,45.7,34.6,0.9
CCN1C(=O)CC(n2c(C)nc3ccccc32)C1=O (configuration not stated),1.1,1.1,-12.5,-12.2,1
CSC1=Nc2sc3c(c2C2=NCCN12)CCCC3,0.8,1,15.6,3.8,1.9
O=C(COC(=O)c1ccccc1)NCC1CCCO1 (configuration not stated),1,1.3,-3.2,-25.1,1.2
CCOC(=O)N1CCN(C(=O)CSc2nnc(-c3ccccc3OC)o2)CC1,0.7,2.2*,26.3,-123.8,1.6
COc1ccc(CCNC(=O)c2cc(-c3ccc(C)cc3O)n[nH]2)cc1OC,1,0.9,4.1,12.6,2*
CCOC(=O)C1CCN(C(=O)CN(c2ccc3c(c2)OCCO3)S(C)(=O)=O)CC1,1,1,0.5,-3.2,1
O=C(NNC(=O)c1ccccc1Br)c1cccc(Cl)c1,0.9,3.1*,8.5,-206.5,1.2
CCOC(=O)c1nnn(-c2nonc2N)c1CSc1ccc(C)cc1,0.2,0.5,79.2*,50.9*,0.9
CCOC(=O)c1ccc(NC(=O)CC2C(=O)N(c3ccc(F)cc3)C(=O)N2CCC(C)C)cc1 (configuration not stated),0.5,0.6,53.7*,42.6,1.5
CCOC(=O)C(Cc1ccccc1)NC(=O)CCc1c(C)nc2nc(C)nn2c1C (configuration not stated),1,1.1,-0.8,-11.0,1.2
CC1CCc2c(sc(NC(=O)c3ccc(-c4ccccc4[N+](=O)[O-])o3)c2C#N)C1 (configuration not stated),0.9,0.1,10.8,90.7*,1
CCOC(=O)C1CCCc2c1[nH]c1c(C(N)=O)cccc21 (configuration not stated),0.6,0.5,38.9,53.1*,1.6
O=C(COc1ccc(Br)cc1)c1ccc2c(c1)CCCC2,0.5,1.6,51.6*,-62.5,0.5
COC(=O)C1=CN(c2cccc(C)c2)C=C(C(=O)OC)C1c1cc(OC)c(O)c([N+](=O)[O-])c1,0.7,0.5,32.3,50.7*,1.2
CCOc1ccc(Br)cc1S(=O)(=O)NCCN(C)C,1.1,1.1,-14.5,-7.9,1
COc1cc2c(c(OC)c1)C(c1ccncc1)CC(=O)N2 (configuration not stated),0.2,0.1,76.5*,90.0*,0.9
COc1ccc(C2Nc3ccccc3C(=O)N2O)cc1OC (configuration not stated),0.8,0.9,22.6,9.3,0.8
Cc1ccc(C)c(NC(=S)NCc2cccn2C)c1,0.7,1.3,28.9,-32.9,0.8
CC(C)(C)c1ccc(C(=O)c2c[nH]c(C(=O)NCc3cccnc3)c2)cc1,0.8,0.9,19.8,12.3,1.1
Cc1nn(C)c(C)c1/C=N/N=C1\CCC2C3CCc4cc(O)ccc4C3CCC12C (configuration not stated),0.6,0.7,43.4,29.2,1.7
COc1cccc(NC(=O)Cn2cc3c(n2)CCCCC3)c1,0.9,0.9,9.8,5.6,1.1
O=C(C1CCCCC1)N1CCCC(c2nc3c(nnn3Cc3ccccc3)c(=O)[nH]2)C1 (configuration not stated),0.8,0.6,20.2,35.3,1.6
N#CCC(=O)Nc1ncn(Cc2ccccc2Cl)n1,1,1.1,-0.7,-6.2,1
Cn1c(=O)c2c(ncn2CC(O)CNc2ccc(Br)cc2)n(C)c1=O (configuration not stated),0.3,0.5,74.6*,46.0,1.5
N#CC1=C(N)N(c2ccccc2)C(=O)C1,1.1,1.6,-12.5,-62.4,1.1
CCc1cccc(CC)c1N(COC)C(=O)Cn1nnc2ccccc21,0.2,0,82.4*,99.7*,1.5
CSc1nc(-c2ccccc2)c(-c2ccccc2)[nH]1,1.1,1.1,-14.8,-13.6,1.1

# Bioassay records deposited in PubChem BioAssay by Sanford-Burnham Center for Chemical Genomics.
